From ChEMBL document CHEMBL4888484, “Replenishing the malaria drug discovery pipeline: Screening and hit evaluation of the MMV Hit Generation Library 1 (HGL1) against asexual blood stage Plasmodium falciparum ,using a nano luciferase reporter read-out” (2022)
Screen size: about 4,800 compounds; about 420 (8.8%) showed an effect of 50% or more. This excerpt belongs to a sample that is enriched for strong results.

Test system: Plasmodium falciparum
Assay: Confirmatory screen in NF54 nanoGlo assay, in single point, at 2uM, 72h
Assay type: functional, Erythrocyte
Settings: timepoint 72 hour

SMILES	% Inhibition [%]
CCCCC1NC(=O)N([C@@H]2CCC(=O)N[C@H]2c2ccccc2)C1=O (some centres undefined)	2
N#Cc1nc(NC(=O)c2cc3c(s2)CCOC3)[nH]c1C#N	3
CC1CC(C)CC2(C1)NC(=O)N(CCC1OCCO1)C2=O (centres undefined)	-1
Cn1cc(N)c(Oc2ccc3c(c2)OCO3)n1	0
COc1ccc(CNC(=O)c2ccc(Cl)c(-n3c(C)nc4cccnc43)c2)c(OC)c1	2
CCOC(=O)c1c(CN2CCCC2)n(C)c2cc(-c3cccnc3)c(O)c(Cn3ccnc3)c12	60
Cc1c(NC(=O)c2n[nH]cc2Cl)c(=O)n(-c2ccccc2)n1C	-13
CCCc1ccc(Cl)c(S(=O)(=O)Nc2nnc(C3CC3)o2)c1	2
Cc1nnc(NC(=O)[C@H](C)c2ccc(-c3ccccc3)c(F)c2)s1	-19
CC1CN(C(=O)COc2ccc3oc4ccccc4c3c2)CC(C)O1 (centres undefined)	-3
Cc1nc(Cc2nc(O)cs2)sc1C	-20
CCN(C(C)=O)c1ccc(Cl)cc1F	-13
COCCNC(=O)c1ccc(-n2nc(-c3nnc(C)o3)c(C)c2-c2ccc(OC)cc2)cc1	46
O=C(Nc1ccc(OC(F)F)cc1)c1cc(C2CC2)nc2c1c(C1CC1)nn2-c1ccccc1	-7
Cn1cc(CN2CCC(C(=O)NCCCN3CCCCC3)CC2)c2cc(Cl)ccc21	-7
COc1ccc(-c2nn(-c3ccccc3)c(O)c2C(c2ccc(C(=O)O)cc2)c2c(-c3ccc(OC)cc3)nn(-c3ccccc3)c2O)cc1	2
c1ccc(CC2=NCCc3ccccc32)cc1	65
CNCCCNC(=O)c1ccc(Br)cc1C	5
c1cc(Cn2cnc3c2CCCC3)cs1	-15
Cc1cc(C)c2ccc3ccccc3c2n1	-4
COc1cncc(C(=O)N2CCCc3cc(S(C)(=O)=O)ccc32)n1	9
CN(C(=O)Cn1cnc2nc(N3CCC(C(=O)NC4CC4)CC3)sc2c1=O)c1ccccc1	-14
C=C1C(C)C2C(Cc3c[nH]c4ccccc34)NC(=O)C23C(=O)CC(O)C(O)CC(C)C/C=C/C3C1O (centres undefined)	44
Cc1cc(N2C(=O)CCS2(=O)=O)cc(C)c1S(=O)(=O)NCc1ccccn1	2
O=C(Nc1ccc(-c2nc3cnccc3o2)c(Cl)c1)c1sc2ccccc2c1Cl	-5

SMILES	% Inhibition [%]
CC(C)(C)c1ccc(NC(=O)c2ccnnc2)c(O)c1	-8
CC(C)c1nc(C(=O)Nc2ccccc2CN2CCNC2=O)cs1	3
O=C(NCc1ccco1)c1cc2c(Cl)ccc3c2n1CCO3	-1
CCn1c(=O)c(N2CCC[C@H](C(=O)NCc3ccccc3OC)C2)nc2cccnc21	-7
CC(C)c1ncsc1C(=O)NC(C)(C)C(=O)NCC1CCCC1	-13
C[C@H](Oc1ccccc1)C(=O)N1CCC(c2nc(-c3ccc4c(c3)OCO4)no2)CC1	6
COc1c(O)ccc2c(=O)c3c(O)cc(O)c(OC)c3n(C)c12	-3
COCCOc1ccc2c(n1)CCN(C(=O)c1ccc(OC)c(OC)c1)C2	-12
Clc1cc(CN2CC[C@@]3(CCCOC3)C2)ccc1OCCN1CCOCC1	0
O=C(NC1CCN(Cc2ccccc2)CC1)c1cnn2c(-c3ccc4c(c3)OCO4)ccnc12	3
COc1ccc(Cl)cc1C(=O)Nc1cc(C2CC2)nn1-c1nc(C)cc(=O)[nH]1	66
O=C(NC[C@H](O)c1ccc(Cl)s1)c1ccsc1	1
COc1ccc(F)cc1S(=O)(=O)N1CCc2noc(N)c2C1	68
CCCn1c(C)ccc(-c2noc(CCC(=O)NC3CCCC3)n2)c1=O	-6
CCc1nc2cc(-c3noc(Cc4ccc(Cl)cc4)n3)ccc2o1	-5
CCC(=O)N(Cc1ccc(-c2ccc(Cl)cc2)o1)[C@H]1CCS(=O)(=O)C1	38
Cc1cccc(CN(C(=O)C2CCCC2)c2ccc(CC(=O)NCCN3CCOCC3)cc2)c1	9
Cc1ccc(-c2nc(CNC(=O)C[C@H]3CNCCO3)[nH]c2-c2ccccn2)cc1	22
CC(=O)Nc1ccc(C)cc1S(=O)(=O)N1CC=C(c2c(C)n(Cc3ccccc3C)c3ccccc23)CC1	91
CN(C(=O)NC1CCCC1)c1nc2c(s1)CN(Cc1ccccc1)C2=O	-12
COc1ccccc1CNC(=O)c1cnn2c(-c3ccc(Cl)cc3)ccnc12	-4
COc1nn(C)cc1C(=O)N1CCC[C@H](Oc2cccnn2)C1	1
CN(CCOc1ccc(Cl)cc1Cl)[C@H]1CCS(=O)(=O)C1	-7
CC1CCN(C[C@@H](O)CNc2nnc(C(F)(F)F)s2)CC1	-10
C[C@H]1CC(C)(C)N(C)c2ccc(/C=C/c3c(C(=O)O)cnc4ccnn34)cc21	7

SMILES	% Inhibition [%]
CCC1Cn2c(C(=O)NC(C)Cc3ccco3)cc3cccc(c32)O1 (centres undefined)	-8
COc1ccc(Cl)cc1CNC[C@H](C)O	-6
CCn1cc(-c2nc(-c3ccccc3C)no2)c(=O)c2cc(F)c(N3CCCCC3)cc21	47
CCN1CC(=O)N[C@H]2CN(C(=O)CCn3ccnc3C)CC[C@@H]2OCc2cccc(c2)Oc2cc(OC(C)C)cc(c2)C1=O	9
O=C(NCc1ccccc1)c1cnn2c3c(cnc12)CCCCCC3	2
COc1ccc(CC(=N)Nc2cc3cc(OC)c(OC)cc3c(Cc3ccc(OC)c(OC)c3)n2)cc1OC	80
c1ccc2c[n+](Cc3ccc4ccccc4n3)ccc2c1	50
O=S(=O)(c1ccc(F)c(Cl)c1)N1CC[C@H](Oc2ccncc2Cl)C1	75
CCN(C(=O)CN1C(=O)C(c2ccccc2)=NC12CCC(C)CC2)c1ccccc1 (centres undefined)	-9
CCOc1ncccc1CNC(=O)CNC(C)=O	3
Cc1ccc(-c2csc(NC(=O)c3cccc(C(=O)Nc4nc(-c5ccc(C)cc5C)cs4)n3)n2)c(C)c1	-1
COc1cc(CNC2CCCCC2)cc(Br)c1OCc1ccccc1Cl	5
Cn1c(=O)c2ccnn2c2ccc(C(=O)NC3CCN(Cc4ccccc4)CC3)cc21	23
NC1CC(NCCc2cccc3cccnc23)c2ccccc21 (centres undefined)	43
CC(C)Nc1nc2nonc2n2cnnc12	69
CNc1nc(Nc2ccc3c(c2)OCCO3)nc2ccccc12	95
c1cc(-c2nc3cc4ccccc4cc3[nH]2)nc(-c2nc3cc4ccccc4cc3[nH]2)c1	99
Cc1ccc(OCC(=O)Nc2cc(C)nn2-c2nc3c(cnn3-c3ccc(C)c(C)c3)c(=O)[nH]2)cc1	65
O=C(NCC1CCCCC1)c1cn[nH]c1-c1ccccc1	-4
CC1CC(Nc2ncnc3cc(Br)ccc23)CCN1C (centres undefined)	96
Cc1c(-c2nn3c(Cc4ccc(Cl)cc4)nnc3s2)cnn1-c1ccccc1	-16
O=C(C[C@H]1CCCN1c1ccnc(C2CC2)n1)c1ccco1	3
CC(C)CC(=O)Nc1ccc2c(c1)C(N1CCC(C)CC1)=Nc1ccccc1O2	0
COc1cccc(C(=O)N2CCC(c3nc(-c4ccc5c(c4)OCO5)no3)CC2)c1OC	-3
CC[C@H]1CN2C=NC(N3CCN(C(=O)Nc4cc(F)cc(F)c4)CC3)=CC2=N1	35

SMILES	% Inhibition [%]
Cc1oc(=S)n2c1C[C@@H](c1ccccc1)N(Cc1ccccc1)C2	-15
Cc1ccc(C(=O)OCC(=O)Nc2ccc3c(c2)OCO3)cn1	-2
CCNC(=O)NCCOC(=O)c1cccc(C)c1Cl	1
O=S(=O)(c1cccc(Cl)c1)N1CCc2nc(N3CCCCC3)nc(Oc3ccccc3)c2C1	73
COc1ccc(-c2cc(C(=O)NC3CCN(C(C)C)CC3)c3ccccc3n2)cc1OC	-7
O=C(c1c(F)cccc1F)N1C[C@@H]2CCCN2c2ccc(C(F)(F)F)cc21	-13
CCOc1nc(C)nc2cc(-c3ccccc3)n(Cc3ccccc3)c12	0
CC(C)c1ccc(-c2n[nH]nc2C(=O)c2ccccc2N)cc1	-1
COc1ccc(COC(=O)c2cccnc2C)cn1	-9
Cc1ccc([C@H]2C=NN(c3ccc(Br)cc3)C2=O)cc1	20
c1ccc(Oc2ccnc(NCC34COCCN3CCOC4)n2)cc1	-10
C#CCN1C(=O)N[C@@](CC)(C(C)C)C1=O	10
Oc1ccccc1-c1cnc(C(F)(F)F)s1	94
Cc1cc(CS(=O)(=O)NCCOc2ccc(Cl)cc2)on1	2
Cc1ccc2c(c1)ncc1c(-c3ccccc3)nn(-c3ccc(F)cc3)c12	-5
COc1ccc(C(=O)N[C@@H](C(=O)Nc2ccccc2C)c2ccc(Cl)cc2)cc1	7
Cc1oc(C(=O)N2CC3(CCCC3)c3ccccc32)cc1S(=O)(=O)N(C)C	4
Cc1nc2cc3c(cc2n1CC(=O)Nc1ccc(Cl)cc1)OCCCO3	-4
CCN1CCN(C(=O)c2ccccc2N2CCC(NC(=O)c3cccc(Br)c3)CC2)CC1	44
Cc1c(CCNC(=O)NCC2CC23CCc2ccccc23)cnn1C (centres undefined)	-4
O=S(=O)(Cc1ccccc1)Nc1nnc[nH]1	-1
CCOC(=O)c1ncn(C2CCN(C(=O)c3cccc(Cn4ccnc4)c3)CC2)c1N	-3
CC(C)NC(=O)c1ccc(CN2C(=O)COc3ccc(C(=O)COc4ccc(F)c(F)c4)cc32)o1	4
CC(=O)Nc1cc2c(cc1NC(C)=O)N(C(C)=O)CC2	-15
